Reference: PubChem BioAssay (NCATS)
Inconclusive results are not listed. Entries that show only a call come without a potency. Activity calls are given as the source filed them. The call rests on the fitted dose curve; in most records, active means well fitted cell-killing curve with a large enough effect; inconclusive means small, poorly fitted or top-dose-only effect, or effect the other way; inactive means no such curve, though single readings can be large or run the other way.

Experiment: qHTS of pediatric cancer cell lines to identify multiple opportunities for drug repurposing: Confirmatory screen for MG 63 (6-TG R) cells (AID 1347119); further: nearly all actives have a fitted effect of over 55% in size
Conditions: MG-63 (6-TG resistant) osteosarcoma viability; series mostly up to 45.9 µM
Text: Drug repurposing or repositioning has been offered as a strategy for drug development in oncology programs. This approach has special potential for childhood cancers and other rare or orphan diseases, where the expected return on new drug development has been a disincentive to pharmaceuticals.
In this project we exploit the poly-pharmacology of drugs to discover new indications via phenotypic screening of a panel of 19 well-characterized cell lines derived from solid tumors seen in children and adolescents. The goal is to identify approved drugs with previously unrecognized anticancer properties that has the potential to reveal new mechanisms and biological processes involved in carcinogenesis or drug resistance. We employed a titration-based paradigm (quantitative high-throughput screening or qHTS), where all compounds were tested at multiple concentrations for their effect on cell viability. Concentration-response curves (CRCs) were derived directly from the primary screen, and both potency and efficacy values were used to identify compounds with robust bioactivity profiles. We screened the NIH Chemical Genomics Center (NCGC) Pharmaceutical Collection (NPC) and Mechanism Interrogation Plate (MIPE) small molecule collections of approved and investigational compounds against these cell lines; and measured metabolically active cells after 48 hours of compound treatment as a proxy for cell viability.
Assay Submitter: Nathalia J. Martinez, National Center for Advancing Translational Sciences, National Institutes of Health, Rockville, MD, USA; email: natalia.martinez@nih.gov
[1] Shen, M et al. Quantitative high-throughput phenotypic screening of pediatric cancer cell lines identifies multiple opportunities for drug repurposing. Oncotarget 2017 Dec 19;9(4):4758-4772. PMID 29435139.
The cells were obtained from University of North Carolina (UNC), Pediatric Preclinical Testing Program (PPT), and Coriell Institute (CI).
qHTS cell viability assay:
Cells were assayed in growth media at a density of 500-1,000 cells/well. Five microliters of cells were dispensed into 1,536-well, white, solid-bottom, TC-treated plates (Greiner Bio One) using a multidrop dispenser and incubated at 37 degrees C, 5% CO2, under a humidified atmosphere for 5 hours. Twenty-three nanoliters of compounds and controls (neutral control DMSO or positive control bortezomib at final concentration of 2.3 µM) were subsequently transferred by Kalypsys pintool. For primary screens, the MIPE collection was tested at 11-point dilutions (final concentrations range from 0.78 nM to 46 µM) and the NPC collection at 8-point dilutions (final concentrations range from 0.59 nM to 46 µM). Compounds tested in follow-up screens were assayed at 11-point dilutions. Cells were incubated for 48 hours, followed by addition of 3 µL of CellTiter-Glo (Promega). After a 15 min incubation at room temperature, samples were analyzed for luminescence intensity using a ViewLux High-throughput CCD imager equipped with clear filters.
Potency means the concentration at half of the fitted maximal effect.

| Structure (SMILES) | Potency |
| --- | --- |
| O=C1c2c(O)ccc(O)c2C(=O)c2c(NCCNCCO)ccc(NCCNCCO)c21 | 414 nM (active) |
| CC[C@@]1(O)C(=O)OCc2c1cc1n(c2=O)Cc2cc3c(CN(C)C)c(O)ccc3nc2-1 | 329 nM (active) |
| CC#C[C@]1(O)CC[C@H]2[C@@H]3CCC4=CC(=O)CCC4=C3[C@@H](c3ccc(N(C)C)cc3)C[C@@]21C | inactive |
| COC(=O)Nc1nc2ccc(C(=O)c3cccs3)cc2[nH]1 | 147 nM (active) |
| COc1cc2c(c(OC)c1OC)-c1ccc(OC)c(=O)cc1[C@@H](NC(C)=O)CC2 | 100 nM (active) |
| CC(C)Cc1ccc(C(C)C(=O)O)cc1 (centres undefined) | inactive |
| CN(Cc1cnc2nc(N)nc(N)c2n1)c1ccc(C(=O)N[C@@H](CCC(=O)O)C(=O)O)cc1 | inactive |
| CCC1(c2ccccc2)C(=O)NCNC1=O | inactive |
| CS(=O)(=O)Nc1ccc([N+](=O)[O-])cc1Oc1ccccc1 | 16500 nM (active) |
| NC(=O)NO | inactive |
| CCCCc1oc2ccccc2c1C(=O)c1cc(I)c(OCCN(CC)CC)c(I)c1 | 39800 nM (active) |
| CC(CCc1ccc(O)cc1)NCCc1ccc(O)c(O)c1 (centres undefined) | inactive |
| Clc1ccc2nsnc2c1NC1=NCCN1 | inactive |
| O=C(Nc1ccc([N+](=O)[O-])cc1Cl)c1cc(Cl)ccc1O | 1620 nM (active) |
